# mHTT CaM bind: mHTT-calmodulin interaction abrogation. AlphaScreen His-mHTT/GST-CaM binding, luminescence. inhibition, % at 15 µM. 3.6% of 190,000 active. P42858. AID 1671202
# Pf apPOL inh: Pf-apPOL DNA polymerase inhibition; Recombinant Pf-apPOL, molecular beacon fluorescence, 1.5 h; inhibition, % at 10 µM; 0.25% of 210,000 active; AID 1794808
# Hits are given with their value; . = inactive; / = no result given; ! = not active in a repeat. A selection: hits, their analogues and other compounds. The true share with any hit is near 3.5%. Cut-off read from the data, not from the text of the source: active = inhibition above about 50%; inactive = the rest.
SMILES,mHTT CaM bind,Pf apPOL inh
CN(C)c1ccc(C2CC(c3ccccc3)=NN2C(=O)c2ccc(F)cc2)cc1 (stereo not drawn),.,.
O=C1OCCN1C(=O)[C@H]1[C@H](c2ccc(Cl)cc2)C(c2ccc(F)cc2)=NN1c1ccc(Br)cc1,79.1,.
O=C(NCC1CCCC1c1ccccc1)C1c2ccccc2C(=O)N2CCc3ccccc3C12 (stereo not drawn),.,.
O=S(=O)(c1ccc2nc[nH]c2c1)c1ccc2nc[nH]c2c1,.,.
CCOc1ccc(-n2c(SCC(=O)c3ccc(Cl)cc3)nc3c(c2=O)SCC3)cc1,.,.
CN1C(=O)C2CCCCN2c2ccc(C(=O)N3CCN(c4ccccn4)CC3)cc21 (stereo not drawn),.,.
Cc1cccc(OCC(=O)Nc2ccc(-c3nc4ncccc4o3)cc2)c1C,75,.
CCc1nc(C)nc(N2CCN(C(=O)C3CC3)CC2)c1Cc1ccc(C)cc1,.,.
N=C1NC(=O)/C(=C/c2ccc(Cl)cc2Cl)S1,.,56
COc1ccc(C2=NC3(CCCCCC3)N(CC(=O)Nc3ccc(Cl)cc3)C2=O)cc1,90,.
CC(=O)c1cccc(NC(=O)CSc2ccc3ccccc3n2)c1,.,.
CCOc1ccc(C2=C(CN(C)C)C(c3ccc(F)cc3)c3ccccc3O2)cc1 (stereo not drawn),91,.
COc1cccc(NC(=O)N2CCC(N3CCN(Cc4ccc(F)cc4)C3=O)CC2)c1,.,.
CCCn1ccc2sc(C)c(C(=O)N3CCC(N4CCCCC4)CC3)c2c1=O,.,.
O=C(c1cccc(F)c1)N1CCC(Oc2ccccc2)CC1,.,.
Cc1cc(C(c2cc(C)c(N)c(C)c2)c2ccco2)cc(C)c1N,.,.
COc1cc2c(cc1O)CC[C@@H]1[C@@H]2CC[C@]2(C)[C@@H](O)CC[C@@H]12,/,.
Cc1ccc(-c2cc(C(=O)N3CCN(c4ccc(F)cc4)CC3)ccn2)s1,74,.
CC1(C)CC(=O)C2=C(C1)c1c(ccc3ncccc13)NC2c1ccc(Cl)cc1 (stereo not drawn),.,58
COc1ccc(NCc2ccc([N+](=O)[O-])s2)cc1OC,65,.
Cc1ccc(CN2C(=O)CCc3c(C)nc(-c4ccccc4)nc32)o1,89.8,.
CCc1ccccc1NC(=O)C1CC=CCC1C(=O)O (stereo not drawn),.,.
Cc1cccc(-n2cnc3cc(C(=O)N4CCc5ccccc54)ccc32)c1,67,.
CCN(CC)c1ccc(NC(=O)c2cnccn2)cc1,60,.
COc1ccc2c(c1)CC/C(=C\c1cccn1C)C2=O,.,.
SMILES,mHTT CaM bind,Pf apPOL inh
Cc1ccccc1-n1c(SCC(=O)Nc2ccc(C(F)(F)F)cc2)nc2[nH]ncc2c1=O,.,.
Cc1ccc(C(=O)N2CCCC2COc2ccc(C(=O)N3CCOCC3)cc2)cc1 (stereo not drawn),.,.
Cc1cc(C)cc(-n2ccnc(NC(=O)c3ccccn3)c2=O)c1,74,.
O=C(Cn1[nH]c2c(cnc3ccc(F)cc32)c1=O)Nc1ccccc1,.,.
COc1ccc(NCc2ccc(SC)cc2)cc1OC,80,.
CC(Nc1cc(N2CCN(C(=O)c3cccs3)CC2)ccc1[N+](=O)[O-])c1ccccc1 (stereo not drawn),.,.
O=C1OCCN1C(=O)[C@H]1[C@H](c2ccc([N+](=O)[O-])cc2)C(c2cccc(Cl)c2)=NN1c1ccc(Br)cc1,.,.
O=C(NCc1ccc(N2CCCCC2)nc1)c1ccc(Cl)cc1,.,.
O=C(CCc1nc2ccccc2n(Cc2ccc(F)cc2)c1=O)NCc1ccc(F)cc1,.,.
N#CC1c2nc3ccccc3n2C2CC1(O)C1OCC2O1 (stereo not drawn),.,.
Cc1ccc(CSc2nc3[nH]ncc3c(=O)n2-c2cccc(Cl)c2)cc1,.,.
C=CCNc1nc(-c2ccncc2)cs1,.,.
COc1ccc(C(=O)NCCc2c[nH]c3ccccc23)cc1,.,.
O=C(Cc1ccc(Cl)cc1)Nc1ccc(Cl)cc1F,.,.
O=C(Nc1cccc(N=Cc2cc(Cl)cc([N+](=O)[O-])c2O)c1)c1ccco1,68,.
COc1ccc(NC(=O)C2=C(C)NC(=O)NC2c2ccc(OC)cc2OC)c(OC)c1 (stereo not drawn),73,.
COc1ccc(C2CC(c3cccs3)Nc3nnnn32)c(OC)c1 (stereo not drawn),.,.
CCN1C(=O)Cc2cc(C(=O)N3CCN(c4ccccc4Cl)CC3)ccc21,.,.
COc1ccc(OC)c(/C=c2\sc3nc(-c4ccc(Br)cc4)nn3c2=O)c1,.,.
O=C1OCCN1C(=O)[C@H]1[C@H](c2ccc([N+](=O)[O-])cc2)C(c2cccc(Cl)c2)=NN1c1ccccc1,55,.
O=C(CSc1nncn1-c1ccccc1)c1ccc(F)cc1,.,.
CN1CCC(N(C)C(=O)c2cc3c(-c4ccccc4)nn(-c4ccccc4)c3s2)CC1,100,.
Cc1ccccc1NC(=O)c1cc(C(=O)Nc2ccccc2C)n(C)n1,.,.
Cn1cccc1C(=O)N1CCC(COc2ccc(C(=O)N3CCCC3)cc2)CC1,.,.
CC(=O)N1CCCC(COc2cccc(C(=O)N3CCCCC3)c2)C1 (stereo not drawn),.,.
SMILES,mHTT CaM bind,Pf apPOL inh
O=S(=O)(NCCNc1ccc(Nc2ccccn2)nn1)c1ccccc1C(F)(F)F,97,.
CN(C)CC(C)(C)C1OCC2(CO1)COC(C(C)(C)CN(C)C)OC2 (stereo not drawn),.,.
O=C(COc1ccc(Cl)cc1)N1CCC(N2CCc3ccccc32)CC1,86,.
COc1ccc(NC(=O)c2ccccc2C)c(OC)c1,.,.
COc1cc(NC(=O)C2c3ccccc3C(=O)N(C)C2c2cccs2)cc(OC)c1OC (stereo not drawn),.,.
CN(C)C=CC(=O)c1ccc(-c2cc(Cl)cc(Cl)c2)o1,/,.
CCC1CCCCN1C(=O)c1nn2c(c1Cl)NC(c1ccccc1)CC2C(F)(F)F (stereo not drawn),87,.
O=C(/C=C1\Sc2ccccc2N(Cc2ccc(F)cc2)C1=O)NCCc1ccccc1,.,.
O=C(C=Cc1ccc2ccccc2n1)c1cccc(O)c1,.,.
CCOc1ccc2c(c1)OC(=Cc1ccccc1OCC(=O)OC)C2=O,.,.
O=S(=O)(c1ccccc1)C1c2ccccc2Oc2ccc(Cl)cc21 (stereo not drawn),.,.
COc1ccc(C2=NN3C(C2)c2cc(OC)ccc2OC32CCCCC2)cc1 (stereo not drawn),60.0,.
Brc1ccc(-c2cc3n(c2)CCn2cccc2-3)cc1,84,.
O=C(O)C12CC3CC(C1)CC(n1cnc(Br)n1)(C3)C2,.,/
CCOc1ccccc1C(=O)NCCSc1c(C)[nH]c2ccccc12,71,.
COC1=CC(=C2C=CC(=[N+](C)C)C=C2)Oc2ccccc21,.,.
O=C(O)Cc1c[nH]c2ccc(O)cc12,85,95!
O=C(Nc1cc(F)cc(F)c1)C1CCN(c2cc(N3CCSCC3)ncn2)CC1,.,.
CCOC(=O)Nc1cc(-c2cccs2)nn1-c1nc(-c2ccccc2)cc(=O)[nH]1,.,.
CCN1CCN(C(=O)CNS(=O)(=O)c2ccc(Br)s2)CC1,.,.
Cc1nc(-c2cnccn2)nc2c1CCC(=O)N2Cc1ccccc1,.,.
CCc1cccc(C)c1N(C(=O)CSc1nc2ccccc2[nH]1)C(C)COC (stereo not drawn),52,.
CC1CCN(S(=O)(=O)N2CCCC(C(=O)NC3CCCC3)C2)CC1 (stereo not drawn),.,.
Cn1ccc(C(=O)N2CCCC2c2ccc(F)cc2)n1 (stereo not drawn),.,.
Cc1cc(O)cc2c1C(=O)C(=Cc1ccccc1)O2,.,.
O=C(NCCCN1CCN(c2cccc(Cl)c2)CC1)C1(n2cccc2)CCCCC1,97.7,.
Cc1c(C(=O)N2CCC(C(N)=O)CC2)cccc1[N+](=O)[O-],.,.
CC(C)C(=O)Nc1cccc(I)c1,.,.
